A selection: hits, their analogues and other compounds. The true share with any hit is near 18%.
LDHA inh = qHTS assay for inhibitors of human lactate dehydrogenase. purified LDHA, NADH/diaphorase-resazurin fluorescence; hits give low values. activity change, % (values are at about 110 or 230 µM). 480,000 compounds, 0.15% hits. AID 1347041, 2019; in the data active means activity change below about -30%; inconclusive means mostly about -25% to -30%;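 further: plate controls were DMSO wells for no effect and wells without enzyme for full effect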
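Human LDH5 (2 nM) was incubated with 0.06 mM NADH and 0.2 mM pyruvate for 5 min at room temperature in Tris pH 7.4. Remaining NADH was coupled through diaphorase/resazurin, and resorufin fluorescence was read at 0 and 20 min.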
TDP1 cell CPT = qHTS for Inhibitors of human tyrosyl-DNA phosphodiesterase 1 (TDP1): qHTS in cells in presence of CPT | AID 686979, 2013 | Potency, µM (series often up to 46.2 µM), inactives show top-dose activity change, negative = growth inhibition, usual class: inhibitors | 420,000 compounds, 12% hits | chicken DT40 Tdp1-/-;hTDP1 cells + 20 nM CPT, ATP luminescence, 48 h; further: potency means the concentration at half of the fitted maximal effect; nearly all actives have a fitted effect of over 55% in size
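Chicken DT40 Tdp1-/- cells stably complemented with human TDP1 were seeded at 400 cells/well in medium containing 20 nM camptothecin, exposed to pin-transferred compounds, and grown at 37 °C for at least 48 hr. Viability was read as ATP luminescence.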
DT40 TDP1 no CPT = qHTS for Inhibitors of human tyrosyl-DNA phosphodiesterase 1 (TDP1): qHTS in cells in absence of CPT | DT40 Tdp1-/- hTDP1 cells, no CPT, ATP luminescence, 48 h | Potency, µM (titrated, usually from 46.2 µM), for inactives: top-dose activity change, negative = growth inhibition, hits mostly inhibitors | 420,000 compounds, 15% hits; further: potency means the concentration at half of the fitted maximal effect; nearly all actives have a fitted effect of over 55% in size
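Stably hTDP1-transfected Tdp1-null chicken DT40 cells were treated with library compounds minus camptothecin and grown for at least 48 hr at 37 °C, after which cellular ATP was quantified by luminescence.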
VP16 counter = VP16 counterscreen qHTS for inhibitors of ROR gamma transcriptional activity. Drosophila S2 Gal4-VP16 UAS-luciferase, luminescence, 20 h. Potency, µM (top dose mostly 53.6 µM), inactives show at the highest dose activity, negative = inhibition, usual class: inhibitors. 310,000 compounds, 3.5% hits. AID 2546, 2010;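 further: Gal4-VP16 expression switched on by copper sulfate through the metallothionein promoter; potency means the concentration at half of the fitted maximal effect; nearly all actives have a fitted effect of over 50% in size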
IL1B secr inh = qHTS for Inhibitors of Inflammasome Signaling: IL-1-beta AlphaLISA Primary Screen | activity change, % at 57.5 µM | THP-1 LPS/ATP IL-1B secretion, AlphaLISA, 16 h; hits give low values | AID 743279, 2014 | 360,000 compounds, 4.7% hits; in the data active means activity change below about -50%; inconclusive means mostly about -30% to -49%
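THP-1 cells pretreated 1 hr with compounds (up to 57.5 uM final), then stimulated with LPS (250 ng/mL final) plus ATP (1.25 mM final); secreted IL-1B measured by AlphaLISA after 16 hr, decreased signal indicating inhibition.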
RORgamma inh = qHTS for inhibitors of ROR gamma transcriptional activity | Drosophila S2 Gal4-RORgamma UAS-luciferase reporter, 20 h | Potency, µM (top dose mostly 53.6 µM), for the others: top-dose activity change, negative = inhibition, actives largely listed as inhibitors | 310,000 compounds, 5.4% hits; further: potency means the concentration at half of the fitted maximal effect; nearly all actives have a fitted effect of over 60% in size
Target sequence (P51450 whole entry, looked up, the tested form may be a part): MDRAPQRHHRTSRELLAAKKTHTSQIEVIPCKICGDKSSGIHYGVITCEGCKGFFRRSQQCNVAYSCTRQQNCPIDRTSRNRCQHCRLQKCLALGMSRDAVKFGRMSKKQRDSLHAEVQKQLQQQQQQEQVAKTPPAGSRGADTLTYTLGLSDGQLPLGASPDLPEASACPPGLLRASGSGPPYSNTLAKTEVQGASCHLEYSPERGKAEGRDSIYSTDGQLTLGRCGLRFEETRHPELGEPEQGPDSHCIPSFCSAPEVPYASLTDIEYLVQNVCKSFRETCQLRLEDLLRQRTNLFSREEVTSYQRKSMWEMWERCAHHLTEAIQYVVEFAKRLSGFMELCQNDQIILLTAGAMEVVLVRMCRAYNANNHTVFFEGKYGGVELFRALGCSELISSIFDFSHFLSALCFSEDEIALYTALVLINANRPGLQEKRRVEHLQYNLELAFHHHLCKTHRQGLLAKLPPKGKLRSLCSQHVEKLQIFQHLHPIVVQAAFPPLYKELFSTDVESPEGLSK
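Luminescence from a UAS-regulated Photinus luciferase reporter in stably transfected Drosophila Schneider cells is measured; decreased signal marks ROR gamma inhibition. Fusion expression is induced by 700 uM copper sulfate for 20 hr.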
* hit, by the source's call; i = inactive; ? = inconclusive; / = no result given; ! = a repeat was not active; [ ] = remark or other dose. Unless noted, the call rests on the fitted dose curve; in most records, active means well fitted curve in the direction sought with a large enough effect; inconclusive means small, poorly fitted or top-dose-only effect, or another doubt; inactive means no such curve, though single readings can be large; an effect the other way counts as inactive or inconclusive. Unless noted, on the % scale 0 is the no-effect control and ±100 the full control effect.

SMILES	LDHA inh	TDP1 cell CPT	DT40 TDP1 no CPT	VP16 counter	IL1B secr inh	RORgamma inh
CCNc1nc(NCC)nc(N/N=C/c2ccc(OC)cc2)n1	-2.2	-0.6%	-26.4%	-24.9%	-29.7	11.2µM*
CCOC(=O)c1cc(-c2cccnc2)nn1-c1ccccc1	0.9	16.7%	?	-1.7%	-97.9*	-3.4%
CCc1ccc(C(=O)/C=C/c2ccc([N+](=O)[O-])cc2)cc1	-3.7	/	/	/	/	/
c1coc(CNc2ncnc3[nH]ncc23)c1	-2.7	11.2µM*!	?	-1.6%	15.3	?
N=C(N)SCc1ccc(Cl)c(Cl)c1	4.1	/	/	/	/	/
CC(C)OC(=O)c1c(-c2ccc(C(C)C)cc2)csc1NC(=O)C1CCCO1 (stereo unspecified)	-4.2	?	14.6µM*	-12.9%	16.2	12.9%
COc1ccc2[nH]c(-c3ccc(F)cc3F)cc(=O)c2c1	/	/	/	3.9%	/	-21.8%
CC1CCCC(NC(=O)CCCn2c(=S)[nH]c3ccccc3c2=O)C1C (stereo unspecified)	-15.2	-0.5%	-17.0%	-9.9%[10 µM]	43.8	10µM*
O=C(Nc1ncc(S(=O)(=O)c2ccc([N+](=O)[O-])cc2)s1)c1cccc2ccccc12	-3.5	14.6µM*	20.6µM*	-15.8%	28.9	?
CC(=O)Nc1ccc(N2CCOCC2)c(S(=O)(=O)Nc2ccccc2Cl)c1	-4.6	-13.2%	-19.6%	/	-3.2	/
O=C(CN1CCCCC1)Nc1nc(-c2ccccc2)c(-c2ccccc2)s1	1.9	/	/	/	/	/
O=C(CNC(=O)c1ccc(Br)o1)NC12CC3CC(CC(C3)C1)C2	-8.7	7.2%	3.1%	26.8%	14.2	35.7%
NS(=O)(=O)c1ccc(N2CCN(CCOc3ccc(Cl)cc3)CC2)nc1	-6.0	?	14.6µM*	?	-10.9	?
COc1ccc(-c2nn(-c3ccccc3)cc2C(=O)Nc2ccccc2OC)cc1	-5.9	16.4µM*	20.6µM*	/	/	/
N#CC1=C(N)OC2=C(CC/C2=C\c2ccccc2)C1c1ccccc1 (stereo unspecified)	10.0	13µM*	10.3µM*	-18.8%	-21.9	?
COc1cc(/C=N/NC(=O)c2nc(-c3ccccc3)n(-c3ccccc3)n2)ccc1O	-4.8	5.5%	-22.8%	-5.9%	-3.1	-0.7%
O=C(NCCc1ccccc1)C(=O)NCC1CCCN1S(=O)(=O)c1cccs1 (stereo unspecified)	-5.8	23.1µM*	?	/	5.2	/
Cn1c2ccccc2c2c(C(=O)N3CCN(C(=O)c4ccco4)CC3)cn(C3CCCCC3)c(=O)c21	-2.4	?	?	-4.9%	-24.1	41.7%
O=C(Nc1ccc(S(=O)(=O)N2CCCCC2)cc1)c1ccc(=O)[nH]c1	-6.1	?	?	/	91.3	/
COC(=O)c1c(NC(=O)CS(=O)(=O)c2ccccc2)sc(C)c1C	-1.7	?	20.6µM*	/	-6.7	/
COc1ccc(-c2nc(-c3cccs3)c(-c3cccs3)[nH]2)cc1O	0.9	16.4µM*	13µM*	-20.3%	-2.4	38.6%
COc1ccc(OC)c(S(=O)(=O)N2CCC(C(=O)Nc3cccc(C)c3C)CC2)c1	-6.1	-6.7%	-13.9%	-2.4%	-20.8	25.8%
C(=C\c1ccnc2ccccc12)/c1ccc(N2CCOCC2)cc1	-6.0	1.78µM*	1.26µM*	/	/	/
CN1CCN(c2ccc(-c3cc(NC=O)c4ncc(-c5ccc(F)cc5)n4c3)cc2)CC1	2.0	14.6µM*	?	/	-12.2	/
Fc1cc(CSc2nnc(C3CC3)n2C2CC2)c2ncccc2c1	-0.2	/	/	/	/	/
SMILES	LDHA inh	TDP1 cell CPT	DT40 TDP1 no CPT	VP16 counter	IL1B secr inh	RORgamma inh
O=C(Nc1c(NCc2ccccc2)c2ccccc2oc1=O)c1ccccc1F	1.4	/	/	/	/	/
O=C(Nc1cccc(-c2csc(Nc3ccc(Cl)cc3)n2)c1)c1cc([N+](=O)[O-])cc(C(F)(F)F)c1	-3.1	18.4µM*	18.4µM*	-8.7%	-26.9	?
CC(C)c1ccc(OCC(O)CNC(C)c2ccccc2)cc1 (stereo unspecified)	4.1	16.4µM*	16.4µM*	-9.1%	-85.5*	?
COC(=O)c1c(NC(=S)NN2CCOCC2)sc2c1CCCC2	-1.2	?	14.6µM*	3.98µM*	-12.9	1.26µM*
COc1cccc(OCC(O)CNC(C)c2ccccc2)c1 (stereo unspecified)	-3.0	?	?	-6.6%	-25.2	0.4%
CCc1ccc(OCC(=O)Nc2ccc3oc(C)nc3c2)cc1	15.7	/	/	/	/	/
COc1cccc(-c2nc(N3CCC(C)CC3)c3ccccc3n2)c1O	4.6	18.4µM*	20.6µM*	-6.5%	13.3	20.1%
O=C(Oc1cccc(/C=N/NC(=O)c2ccccn2)c1)c1ccc([N+](=O)[O-])cc1	-2.6	-18.9%	?	?	i	?
Cc1ccccc1OCC(=O)N/N=C/c1cccn1C	-3.6	-7.5%	-13.8%	0.2%	-17.9	8.91µM*
COc1ccc(CCNc2oc(-c3ccc(OC)c(OC)c3)nc2C#N)cc1	-4.5	11.2µM*	?	-3.5%	-4.4	-1.8%
O=C1CC(SC(=Nc2ccccc2)Nc2ccccc2)C(=O)N1c1ccc(Cl)c(Cl)c1 (stereo unspecified)	-0.3	?	18.4µM*	-22.2%	?	?
O=C(Nc1ccc(Cl)c(S(=O)(=O)N2CCCCC2)c1)c1cccnc1	1.8	18.4µM*	?	/	0.0	/
C[C@@]12C(=O)OC(=O)[C@@]1(C)[C@@H]1CC[C@@H]2O1	/	29.9µM*	29.9µM*	8.7%	/	30.4%
COc1ccc(NC(=O)Nc2cccc3ccccc23)c(OC)c1	-10.0	?	3.6%	?	8.9	?
